EBV LMP1 NFkB = inhibitors of Epstein-Barr LMP1-induced NF-kappaB reporter; LMP1-induced NF-kappaB luciferase reporter cells, luminescence; inhibition, % at 12.5 µM; actives 0.69% (n = 350,000); in the data active = inhibition above about 41%;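 also: 0% = neutral control wells and 100% = reference inhibitor control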
MITF TRPM1 inh = reduces MITF-dependent TRPM1 promoter luciferase signal | SK-MEL-5 TRPM1 promoter luciferase, 24 h | inhibition, % at 12.5 µM | actives 0.83% (n = 330,000);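 active = mean inhibition across replicates of 60% or more, whatever share of single replicates reaches that level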
TROY signal inh = blocks TROY-dependent signaling in reporter cells. Q293 LMP1-TROYcd NF-kB luciferase reporter, 4 h. inhibition, % at 10 µM. actives 0.98% (n = 360,000);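 active = compounds whose plate-normalised and pattern-corrected inhibition of the luciferase reporter signal at the single screening dose is 50% or more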
TWEAK Fn14 block = inhibitors of TWEAK-Fn14 interaction signaling. actives 2% (n = 360,000). inhibition, % at 10 µM. TWEAK-stimulated Fn14 reporter cells, luciferase luminescence, 8 h; in the data active = inhibition above about 50%
Shn3 inh set2 = Schnurri-3 reporter inhibition in Clone20 osteoblasts; Clone20 osteoblast Shn3 3'UTR firefly luciferase, 24 h; inhibition, % at 12.5 µM; actives 0.52% (n = 360,000); AID 588674;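 active = mean inhibition of at least 75% with every replicate also reaching 75%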;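 also: 0% = median of neutral control wells and 100% = pilot-screen positive control compound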
Peg3 prom inh = Peg3 promoter activity inhibition | HeLa PEG-Prom luciferase reporter, luminescence, overnight | inhibition, % at 20 µM | actives 1.7% (n = 360,000) | AID 588405;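 active = inhibition of at least 50% at 20 µM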
* hit, by the source's call; . = no result shown. Shown are actives, neighbours in structure and some others; about 4.1% of the full set was active somewhere.

SMILES	EBV LMP1 NFkB	MITF TRPM1 inh	TROY signal inh	TWEAK Fn14 block	Shn3 inh set2	Peg3 prom inh
COc1cc(C)c(CN2CCC(n3nccc3NC(=O)C3CCOC3)CC2)cc1C (centres undefined)	-11	-5	-30	12	19	-21
O=C(/C=C/c1c(F)cccc1Cl)c1ccc(O)cc1	-2	-2	-7	61*	-16	-109
COc1ccc(NS(=O)(=O)c2ccc3c(c2)OCCO3)cc1OC	32	25	1	23	75	-1
CCOC(=O)c1c(NC(=O)CSc2nnc(-c3ccncc3)n2Cc2ccco2)sc(C)c1C	8	3	-3	8	28	3
COC(=O)c1cc(NC(=O)CN(c2cccc(OC)c2)S(=O)(=O)c2ccccc2)ccc1Cl	-8	2	35	51*	60	47
CCOC(=O)c1ccc(NC(=O)c2ccc(C)c(S(=O)(=O)N3CCOCC3)c2)cc1	19	69*	73*	96*	42	93*
CC1=CN2C(=N)/C(=C/c3cn(CCCOc4ccccc4C)c4ccccc34)C(=O)N=C2S1	-19	-13	-1	0	6	-62
COc1ccc(-c2nc(N)n(C(=O)Cc3ccccc3)n2)cc1	3	-2	4	15	-10	-12
Cc1cc(C)n(-c2ccc(C(=O)Nc3ccc(C)c(S(=O)(=O)N4CCOCC4)c3)cc2)n1	9	69*	64*	64*	57	34
Cc1ccc(S(=O)(=O)ON2C(=O)c3ccccc3C2=O)c(C)c1	-4	39	-23	2	82	60*
CCC(=O)Nc1nc(-c2ccc3c(c2)CC(C)N3S(C)(=O)=O)cs1 (centres undefined)	-5	-35	-12	-19	-6	-85
CC1CN/C(=C\C(=O)c2ccc(Cl)cc2)C(=O)N1 (centres undefined)	33	-1	-13	73*	4	-131
O=C(N[C@@H]1C/C=C\C[C@H](CC(=O)N(CCO)Cc2ccccc2)C(=O)N[C@@H](Cc2ccccc2)COC1=O)OCC1c2ccccc2-c2ccccc21	-18	4	7	0	32	68*
CC(C)CNC(=O)[C@H]1N2C(=O)c3ccccc3C2SC1(C)C (some centres undefined)	-2	7	-15	-9	-11	11
Cc1ccnc2c1ccc1cccnc12	80*	79*	-9	-32	92*	24
O=C(C1CCC(Cn2c(=S)[nH]c3ccccc3c2=O)CC1)N1CCN(c2ccccn2)CC1 (centres undefined)	18	9	-7	56*	51	42
COc1ccc(CNC(=O)COC(=O)CN2C(=O)COc3ccccc32)cc1	0	13	-15	-3	-16	-21
O=C(OCC(=O)N1CCN(C(=O)c2ccco2)CC1)c1cc(-c2ccccc2)nc2ccccc12	2	-3	.	10	5	-13
CCOc1ccc(CN2CCN(Cc3ccsc3)C(CCO)C2)cc1CO (centres undefined)	0	7	4	89*	-5	7
COc1ccc(C2c3cc(OC)c(OC)cc3CCN2S(C)(=O)=O)cc1OC (centres undefined)	2	-4	10	-7	30	4
C/C(=N\NC(=O)c1ccc([N+](=O)[O-])cc1Cl)c1ccccc1	-24	-20	-24	-31	-30	-205
COc1ccc2[nH]c(C)c(CCNC(=S)Nc3cccc(C)c3)c2c1	-5	-5	-2	-11	6	-7
CCC(=O)Nc1ccc(S(=O)(=O)N2CCN(c3ccc(F)cc3)CC2)cc1	-16	14	-1	-3	17	17
O=C1CCC(=O)N1c1ccc(-c2nc3ccccc3s2)cc1	1	16	83*	90*	-27	-86
COc1ccc(/C=C(\NC(=O)c2ccc(C)cc2)C(=O)N2CCCCC2)cc1	-5	-8	-14	-4	-44	7
SMILES	EBV LMP1 NFkB	MITF TRPM1 inh	TROY signal inh	TWEAK Fn14 block	Shn3 inh set2	Peg3 prom inh
Cc1c(/C=N/NC(=O)c2ccccc2O)c2ccccn2c1C(=O)c1ccc(F)cc1	8	-17	51*	66*	10	18
O=C1C(C=NCc2ccncc2)=C(O)c2ccccc21	1	3	-2	21	16	-34
CC(C)(C)OC(=O)CNC(=O)c1[nH]cnc1C(=O)NCCCCCNC(=O)OC(C)(C)C	2	14	47	19	7	42
Cc1ccc[n+](CC(=O)Nc2cc(C(F)(F)F)ccc2Cl)c1	-1	-4	14	3	-7	-5
CNC[C@@H](CC1CCCCC1)NC[C@H](CC(C)C)NCCc1cccc(C(F)(F)F)c1	-8	100*	12	-101	6	99*
COc1ccccc1C1CC(c2cccs2)=Nc2ccccc2S1 (centres undefined)	-30	-5	-15	-7	-13	-29
Cc1[nH]c2ccccc2c1C(=O)C(=O)N1CC(C)OC(C)C1 (centres undefined)	-9	7	4	-3	0	5
O=C(/C=C/c1ccc(O)c(O)c1)OCCc1ccccc1	-22	-71	-41	30	95*	-238
O=C(Nc1nc(-c2ccccn2)cs1)c1ccc(F)c(S(=O)(=O)N2CCOCC2)c1	26	67*	5	20	94*	36
O=C(CCCN1C(=O)/C(=C/c2cccs2)SC1=S)NNC(=O)c1cccnc1	0	7	14	-2	4	-4
C[C@@H]1CN([C@@H](C)CO)C(=O)CCCn2nncc2CO[C@H]1CN(C)S(=O)(=O)c1ccc(F)cc1	-2	.	3	-8	-2	-2
CN(C)c1ccc(NC(=S)Nc2ccc3c(c2)c(=O)n(C)n3-c2ccc(C(C)(C)C)cc2)cc1	.	.	3	-10	56	-43
CCCn1c(=N)n(CC(=O)c2ccc([N+](=O)[O-])cc2)c2ccccc21	4	27	10	-22	16	60*
COc1cc(OC)c2c(-c3ccccc3)cc(=O)oc2c1C(CCN1CCOCC1)c1ccc2c(c1)OCO2 (centres undefined)	6	-4	7	-4	14	-3
O=C(N/N=C/c1cccc2cccnc12)c1ccccc1O	5	69*	-15	-23	92*	41
CC(=O)N1CCN(c2ccc(NC(=O)c3ccco3)cc2Cl)CC1	-39	-25	-47	-22	-33	-82
CCOC(=O)c1cc(OC(=O)Cc2ccc(OC)c(S(=O)(=O)N3CCOCC3)c2)cc(C(=O)OCC)c1	-10	.	52*	28	12	-8
COc1ccc2[nH]c3c(=O)n(CCCCC(=O)N4CCC(C(N)=O)CC4)c(=S)[nH]c3c2c1	65*	1	5	-18	-21	7
Cc1ccccc1C(=O)Nc1ccnn1C1CCN(Cc2ccncc2)CC1	-9	15	-6	-7	0	9
Cc1ccc(S(=O)(=O)Cc2ccc(C(=O)NCCCN3CCN(C)CC3)o2)cc1	4	9	76*	84*	32	-157
O=C(c1cc(C2CC2)nc2ccccc12)N1N=C(C(F)F)CC1(O)C(F)F (centres undefined)	1	13	-4	81*	7	21
O=C(c1ccccc1Br)N1CCN(Cc2ccc3c(c2)OCO3)CC1	43*	10	-3	-15	8	7
